Compound activity from PubChem BioAssay.
The list is not random: actives were taken first. Their share in the collection is about 4.8%.
DAX1 inh-1: NR0B1 (DAX1) inhibition; HEK293 Gal4-DAX1 luciferase reporter, luminescence; inhibition, % at 6.75 µM; actives 0.99% (n = 340,000);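 active = inhibition above the mean over all tested compounds plus 3 SD, cut at about 4.2% in these data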;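 note: 0% = DAX1-transfected cells with DMSO and 100% = empty-vector control cells with DMSO; inhibition shows as a rise in luminescence from relieved DAX1 repression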
Target sequence (P51843 207-470 limits assumed): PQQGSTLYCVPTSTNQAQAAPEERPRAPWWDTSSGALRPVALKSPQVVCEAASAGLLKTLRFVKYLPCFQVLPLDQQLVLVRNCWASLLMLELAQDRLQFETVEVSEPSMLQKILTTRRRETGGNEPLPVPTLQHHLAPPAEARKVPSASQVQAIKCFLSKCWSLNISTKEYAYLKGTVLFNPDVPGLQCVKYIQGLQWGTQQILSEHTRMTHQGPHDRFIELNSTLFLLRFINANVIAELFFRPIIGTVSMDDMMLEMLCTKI
hgDAF-12 ag: agonists of H. glycines DAF-12 nuclear receptor. activation, % at 6.8 µM. AID 687014. HEK293 GAL4-hgDAF12 UAS-luciferase reporter, agonist luminescence; normalized to butyrate control. actives 1.8% (n = 370,000);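 active = activation above a cutoff set at the mean of all screened compounds plus 3 SD, cut at about 10% in these data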;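 note: 0% = DMSO wells and 100% = sodium butyrate wells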
SMARCA2 activ: increases SMARCA2 function in MMTV reporter cells | MG213 cells, MMTV-luciferase reporter, dexamethasone, overnight | activation, % at 9.1 µM | actives 1% (n = 370,000) | AID 652017; in the data active = activation above about 7.8%;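 note: 0% = vehicle wells and 100% = reference activator wells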
DAX1 inh-2: inhibitors of DAX1 repression of SF-1 activated StAR promoter | HEK293T StAR-luciferase reporter, SF-1/DAX-1 repression relief | inhibition, % at 6.8 µM | actives 1.1% (n = 370,000);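 active = inhibition above the mean over all tested compounds plus 3 SD, cut at about 3.6% in these data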;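 note: 0% = DAX-1 cells with DMSO and 100% = cells lacking DAX-1 with DMSO; higher inhibition means more luminescence from relief of DAX-1 repression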
hcDAF-12 act: activators of H. contortus DAF-12 nuclear receptor | HEK293 hcDAF-12 lit1-tk-luc reporter, luminescence; 0% DMSO, 100% Δ7-dafachronic acid | activation, % at 6.8 µM | actives 1.4% (n = 370,000) | AID 652067;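 active = activation above the mean of all tested compounds plus 3 SD, cut at about 5.5% in these data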;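 note: 100% = response to 3 µM Δ7-dafachronic acid high control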
ssDAF12 agonist: activators of S. stercoralis DAF-12 nuclear receptor | actives 1% (n = 370,000) | AID 652126 | activation, % at 6.8 µM | HEK293 ssDAF-12/GRIP1 lit1-tk-luc reporter, luminescence; % of 3 µM dafachronic acid response;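 active = activation above the mean over all tested compounds plus 3 SD, cut at about 0.9% in these data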;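 note: 0% = DMSO-only wells and 100% = 3 µM delta7-dafachronic acid wells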
DAX1 inh confirm: confirmation of human DAX1 (NR0B1) inhibitors; shares compounds with DAX1 inh-2; HEK293T StAR-promoter luciferase reporter, SF-1/DAX-1 repression; inhibition, % at 6.8 µM; actives 87% (n = 2,400);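 active = inhibition above the average of every tested compound plus 3 SD, cut at about 3.8% in these data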;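 note: 0% = DAX-1 cells with DMSO and 100% = no DAX-1 control cells with DMSO; active compounds raise luminescence by relieving repression of the StAR reporter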
SF1 AF2mut Luc: nonselective inhibitor or artifact in SF-1 mutant DAX1 counter-screen; shares compounds with DAX1 inh-2; HEK293 StAR-luciferase, SF-1 AF2 mutant, luminescence; actives 78% (n = 2,400); inhibition, % at 6.8 µM; AID 652136;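 active = inhibition above the mean of all tested compounds plus 3 SD, cut at about 3% in these data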;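 note: 0% = DAX-1 transfected cells with DMSO and 100% = cells without DAX-1 with DMSO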
SMARCA2 conf: confirmation of SMARCA2 (BRM) function activators | AID 652260 | actives 30% (n = 3,500) | shares compounds with SMARCA2 activ | MG213 cells, MMTV-luciferase with dexamethasone, luminescence, overnight; MG213 cells expressing E1A, Rb sequestered; DMSO wells 0%, reference activator 100% | activation, % at 9.1 µM;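 active = activation above its plate's cutoff, the mean activation of tested wells plus 3 SD, cut at about 7.9% in these data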
GAL4-VP16 Luc: counter-screen for SMARCA2 activators: GAL4-VP16 luciferase reporter activation. activation, % at 9.1 µM. shares compounds with SMARCA2 activ. HEK293 GAL4-VP16 pG5luc reporter, luciferase luminescence; scaled: DMSO wells 0%, SAHA wells 100%. actives 41% (n = 3,500);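 active = activation above the solvent-only control well mean plus 3 SD, averaged across control plates, cut at about 5.2% in these data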
LXRb hcDAF ctr: LXR-beta agonism as hcDAF-12 counter-screen | AID 743027 | shares compounds with hcDAF-12 act | HEK293 Gal4-LXR tk-luc reporter, luminescence, 24 h; normalized: DMSO 0%, positive control 100% | activation, % at 6.8 µM | 3,400 tested, under 10 active;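 active = mean percent activation of the reporter above a cutoff set as the average over tested compounds plus their standard deviation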
Target sequence (P55055 whole entry, looked up, the tested form may be a part): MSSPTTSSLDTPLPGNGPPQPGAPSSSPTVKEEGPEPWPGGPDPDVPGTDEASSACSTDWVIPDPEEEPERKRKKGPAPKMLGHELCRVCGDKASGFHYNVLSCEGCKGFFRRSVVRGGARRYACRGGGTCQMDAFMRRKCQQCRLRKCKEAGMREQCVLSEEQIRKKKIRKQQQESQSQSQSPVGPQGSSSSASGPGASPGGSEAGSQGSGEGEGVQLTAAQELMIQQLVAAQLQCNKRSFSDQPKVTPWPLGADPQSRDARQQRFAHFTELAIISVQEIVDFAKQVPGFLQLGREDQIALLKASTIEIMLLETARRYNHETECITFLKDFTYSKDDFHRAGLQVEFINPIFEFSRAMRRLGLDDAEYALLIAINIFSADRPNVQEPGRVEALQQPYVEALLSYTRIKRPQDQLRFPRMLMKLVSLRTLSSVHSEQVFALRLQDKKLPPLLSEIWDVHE
hcDAF12 ag: hcDAF-12 agonism, confirmation assay | shares compounds with hcDAF-12 act | HEK293 hcDAF-12 lit1-tk-luc reporter, luminescence; % of Δ7-dafachronic acid response | activation, % at 6.8 µM | actives 61% (n = 3,400) | AID 743032;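 active = mean activation across triplicate tests above the threshold derived from the earlier primary screen, cut at about 5.5% in these data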;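 note: 0% = DMSO only wells and 100% = 3 µM Δ7-dafachronic acid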
hgDAF12 ag: confirmation of H. glycines DAF-12 agonists | activation, % at 6.8 µM | HEK293 GAL4-hgDAF12 luciferase reporter, agonist mode; percent of butyrate response | actives 80% (n = 3,300) | shares compounds with hgDAF-12 ag;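 active = mean activation over triplicate wells above the hit cutoff derived from the earlier primary screen, cut at about 11% in these data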;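 note: 0% = DMSO low control and 100% = 2 mM sodium butyrate high control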
LXR ag 2: LXR-beta agonism as DAF-12 counter-screen; shares compounds with hgDAF-12 ag; HEK293 Gal4-LXR luciferase reporter, 24 h; activation, % at 6.8 µM; 3,300 tested, under 10 active;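 active = mean activation of the triplicate above a set limit carried over from the primary screen, none filed active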
Starred values were filed as active, the others as inactive; nt = no result shown.

SMILES	DAX1 inh-1	hgDAF-12 ag	SMARCA2 activ	DAX1 inh-2	hcDAF-12 act	ssDAF12 agonist	DAX1 inh confirm	SF1 AF2mut Luc	LXRb hcDAF ctr	hcDAF12 ag	hgDAF12 ag	LXR ag 2	others
c1ccc(-c2cnc(-c3cccnc3)o2)cc1	1	5	1	1	2	-1	nt	nt	nt	nt	nt	nt
C=CCN1[C@@H](CC(C)C)COc2cc(F)ccc2S1(=O)=O	nt	-2	-5	1	2	-1	nt	nt	nt	nt	nt	nt
COc1ccc(C(=O)Nc2ccc3c(c2)OCCO3)cc1	-1	15*	8.0*	4.7*	5.8*	1.4*	14*	5.2*	nt	nt	15*	1	SMARCA2 conf=5;GAL4-VP16 Luc=10.0*
CCOC(=O)[C@]12CCCCC/C=C\1N(CCc1ccc(Cl)cc1)C(=O)[C@H]2CC(=O)NCc1ccc(OC)c(OC)c1	nt	3	-1	-1	-3	-1	nt	nt	nt	nt	nt	nt
O=[N+]([O-])c1cncc2[nH]cnc12	nt	3	1	2	-1	-2	nt	nt	nt	nt	nt	nt
O=C(/C=C/c1cccc(F)c1)N1CCc2ccccc21	3	24*	4	5.6*	14*	2.2*	15*	8.4*	2	13*	22*	1
Cc1cnc(NC(=O)COc2ccc3c(c2)CCC3)s1	1	25*	4	13*	6.1*	1.3*	14*	5.3*	nt	nt	25*	1
Cc1noc(C)c1NC(=O)Nc1ccc2c(c1)C(=O)N([C@@H](C)CO)C[C@@H](C)[C@H](CN(C)S(=O)(=O)c1ccc(F)cc1)OCCCC[C@H](C)O2	nt	2	nt	nt	1	-1	nt	nt	nt	nt	nt	nt
COc1ccc(C(=O)Nc2ccc3c(c2)OCCO3)c(OC)c1	2	22*	14*	9.4*	5.7*	0	13*	9.1*	nt	nt	17*	1	SMARCA2 conf=7;GAL4-VP16 Luc=14*
Nc1c2c(nc3ccccc13)CCCC2	1	0	-4	0	1	-1	nt	nt	nt	nt	nt	nt
COC(=O)[C@]12C[C@H](CC(=O)N3CCCCC3)C(=O)N(Cc3ccco3)C1=C[C@H](C1CCCC1)O[C@@H]2C	nt	3	0	-1	0	-1	nt	nt	nt	nt	nt	nt
COc1ccccc1Cc1c(-c2cccc(Cl)c2)nc2c3ccccc3ccn12	nt	5	3	2	2	0	nt	nt	nt	nt	nt	nt
O=C(Nc1ccccc1F)NC1CCCCCCC1	2	13*	6	4.5*	3	0	7.2*	4.1*	nt	nt	10	0
Nc1[nH]c(C(=O)c2ccc(Br)cc2)c(-c2ccc(Cl)cc2)c1C(=O)NCCc1c[nH]c2ccccc12	nt	0	2	1	0	0	nt	nt	nt	nt	nt	nt
CC(=O)c1cccc(NC(=O)c2cc(C(C)C)on2)c1	0	17*	6	5.2*	5	0	11*	8.0*	nt	nt	10*	1
CCc1sc(C(=O)N2CCc3ccccc32)cc1C	2	33*	2	6.3*	10*	3.5*	11*	6.6*	1	7.2*	21*	1
CC(=O)c1ccc(NC(=O)Nc2ccc(Cl)cc2)cc1	2	15*	4	6.5*	7.1*	0	6.6*	5.8*	1	7.4*	16*	1
CCC(=O)Oc1ccc(C(=O)Nc2ccc3c(c2)OCO3)cc1	nt	22*	2	5.5*	3	1.7*	13*	7.8*	nt	nt	15*	1
O=C(Nc1ccc2c(c1)OCO2)c1ccc(Cl)s1	0	16*	6	4.6*	14*	1.9*	12*	9.9*	2	12*	21*	1
CC(C)C(=O)Nc1ccc2nn(-c3ccccc3)nc2c1	1	22*	9.4*	12*	8.8*	1.0*	13*	7.3*	2	8.4*	19*	1	SMARCA2 conf=6;GAL4-VP16 Luc=20*
COc1ccccc1NC(=S)N/N=C/c1ccc(O)cc1	1	19*	3	5.5*	6.1*	-1	16*	8.4*	nt	nt	20*	1
O=C(N1CCOCC1)N1CC[C@H]2[C@H](CCCN2Cc2ccccc2)C1	nt	0	-1	0	-2	-1	nt	nt	nt	nt	nt	nt
C=CCN1[C@@H](CC(C)C)COc2cc(N3CCSCC3)ccc2S1(=O)=O	nt	-2	0	-1	3	-1	nt	nt	nt	nt	nt	nt
S=C(c1ccc(-c2ccc(Cl)cc2)o1)N1CCCCC1	4.8*	15*	5	5.3*	4	0	15*	9.0*	nt	nt	20*	1
Cc1ccsc1C(=O)Nc1ccc2c(c1)OCCO2	-1	21*	5	4.6*	5	-1	14*	7.7*	nt	nt	15*	1
Cc1ccsc1/C=C/c1ccc2ccccc2n1	1	16*	4	5.0*	23*	3.0*	7.3*	2	2	22*	15*	2
Cc1nc(-c2ccccc2)sc1-c1ccn[nH]1	3	14*	12*	9.2*	8.8*	0	16*	10*	1	6	17*	1	SMARCA2 conf=14*;GAL4-VP16 Luc=13*
C=CCNc1nc(-c2ccc3c(c2)OCCO3)cs1	2	20*	1	14*	6.7*	1.1*	16*	7.4*	2	7.5*	18*	1
COc1cc(OC)cc(-n2nnnc2SCC(=O)Nc2nc3c(s2)CCCC3)c1	0	0	0	0	-1	-1	nt	nt	nt	nt	nt	nt
